Composite z-score and z-score data for 14 molecules are collected here from PubChem BioAssay.

Active and inactive are the calls of the source.

Assay [1] is described as follows: binders of probe aFSTL3 on microarray, primary screen, stem cell growth factor project, biochemical, small-molecule microarray, fluorescence 635/667 (AID 1064).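 Also: measures binding of the biotinylated anti-FSTL3 antibody to printed compounds.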 As to conditions: higher = more signal.
The nature of assay [2]: binders from COS7 lysate, DM2A8 probe, primary screen, torsin A project, cell lysate, small-molecule microarray, fluorescence 635/667 (AID 1065). As to conditions: higher = more signal, COS7 lysate expressing mutant human TOR1A.
The nature of assay [3]: binders of probe aFGF2 on microarray, primary screen, stem cell growth factor project, biochemical, small-molecule microarray, fluorescence 635/667 (AID 1067).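 Also: measures binding of biotinylated aFGF2 protein to printed compounds on slides; z-score merges feature fluorescence and signal-to-noise across triplicate slides.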 As to conditions: higher = more signal.
A short description of assay [4]: binders of probe aFGF10 on microarray, primary screen, stem cell growth factor project, biochemical, small-molecule microarray, fluorescence 635/667 (AID 1071).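 Also: score merges 667 nm spot intensity and signal to noise from triplicate slides.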 As to conditions: higher = more signal.
Assay [5] has as its target Neurogenic locus notch homolog protein 2 (Homo sapiens) (UniProt Q04721). The experiment in a line: Notch2 binders on small-molecule microarrays, primary screen, biochemical, small-molecule microarray, 635 nm fluorescence, stem cell growth factors (AID 1073). As to conditions: Notch2 binding, higher = more signal.
Assay [6] deals with Pro-neuregulin-1, membrane-bound isoform (Homo sapiens) (UniProt Q02297). The experiment in a line: NRG1 binders on small-molecule microarrays, primary screen, psychiatric disease protein project, biochemical, small-molecule microarray, fluorescence 635/667 (AID 1075).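 Also: score combines 667 nm spot fluorescence with signal to noise.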 As to conditions: NRG1 binding, 635 nm fluorescence, higher = more signal.
Assay [7] has as its system Neuregulin-1 EGF-like domain. Put plainly: binders of neuregulin-1 EGF-like domain, primary screen, biochemical, small-molecule microarray, 635 nm fluorescence (AID 1081).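 Also: binding of the protein to compounds printed on small-molecule microarray slides.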 As to conditions: small-molecule microarray binding, higher = more signal.
The nature of assay [8]: FRG1 promoter luciferase signal modulators, primary screen, FRG1 inhibition for FSHD, cell-based, C2C12 myotubes, firefly/Renilla luciferase, luminescence (AID 1084). As to conditions: higher = more signal, called active from +8 up or from −8 down.
A short description of assay [9]: binders of probe aFST on microarray, primary screen, stem cell growth factor project, biochemical, small-molecule microarray, fluorescence 635/667 (AID 1086).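 Also: score merges 667 nm fluorescence with signal-to-noise of each printed compound spot.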 As to conditions: higher = more signal.
Assay [10] in a line: binders of probe aHhip on microarray, primary screen, stem cell growth factor project, biochemical, small-molecule microarray, fluorescence 635/667 (AID 1087).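 Also: score merges spot fluorescence at 667nm with spot signal to noise ratio.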 As to conditions: higher = more signal.

Sequence of Pro-neuregulin-1, membrane-bound isoform (Homo sapiens) (Q02297 whole entry, looked up, the tested form may be a part, canonical isoform): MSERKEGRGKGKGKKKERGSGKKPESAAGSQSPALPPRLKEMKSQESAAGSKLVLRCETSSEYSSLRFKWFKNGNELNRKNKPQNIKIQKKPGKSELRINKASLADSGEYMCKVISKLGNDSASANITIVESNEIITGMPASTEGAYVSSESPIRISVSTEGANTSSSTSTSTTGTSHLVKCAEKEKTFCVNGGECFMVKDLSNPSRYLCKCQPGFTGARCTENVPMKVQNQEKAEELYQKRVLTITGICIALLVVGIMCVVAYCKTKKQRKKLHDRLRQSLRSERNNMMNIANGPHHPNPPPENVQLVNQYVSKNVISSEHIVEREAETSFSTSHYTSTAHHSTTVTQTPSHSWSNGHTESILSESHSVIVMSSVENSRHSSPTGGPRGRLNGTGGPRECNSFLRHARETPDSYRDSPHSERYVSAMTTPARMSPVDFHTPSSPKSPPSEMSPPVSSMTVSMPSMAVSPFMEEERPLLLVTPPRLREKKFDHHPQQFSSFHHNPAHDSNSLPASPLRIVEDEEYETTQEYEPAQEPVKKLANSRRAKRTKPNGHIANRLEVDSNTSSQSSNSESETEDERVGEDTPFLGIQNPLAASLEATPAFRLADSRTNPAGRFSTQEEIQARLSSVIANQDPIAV
Sequence of Neurogenic locus notch homolog protein 2 (Homo sapiens) (Q04721 whole entry, looked up, canonical isoform): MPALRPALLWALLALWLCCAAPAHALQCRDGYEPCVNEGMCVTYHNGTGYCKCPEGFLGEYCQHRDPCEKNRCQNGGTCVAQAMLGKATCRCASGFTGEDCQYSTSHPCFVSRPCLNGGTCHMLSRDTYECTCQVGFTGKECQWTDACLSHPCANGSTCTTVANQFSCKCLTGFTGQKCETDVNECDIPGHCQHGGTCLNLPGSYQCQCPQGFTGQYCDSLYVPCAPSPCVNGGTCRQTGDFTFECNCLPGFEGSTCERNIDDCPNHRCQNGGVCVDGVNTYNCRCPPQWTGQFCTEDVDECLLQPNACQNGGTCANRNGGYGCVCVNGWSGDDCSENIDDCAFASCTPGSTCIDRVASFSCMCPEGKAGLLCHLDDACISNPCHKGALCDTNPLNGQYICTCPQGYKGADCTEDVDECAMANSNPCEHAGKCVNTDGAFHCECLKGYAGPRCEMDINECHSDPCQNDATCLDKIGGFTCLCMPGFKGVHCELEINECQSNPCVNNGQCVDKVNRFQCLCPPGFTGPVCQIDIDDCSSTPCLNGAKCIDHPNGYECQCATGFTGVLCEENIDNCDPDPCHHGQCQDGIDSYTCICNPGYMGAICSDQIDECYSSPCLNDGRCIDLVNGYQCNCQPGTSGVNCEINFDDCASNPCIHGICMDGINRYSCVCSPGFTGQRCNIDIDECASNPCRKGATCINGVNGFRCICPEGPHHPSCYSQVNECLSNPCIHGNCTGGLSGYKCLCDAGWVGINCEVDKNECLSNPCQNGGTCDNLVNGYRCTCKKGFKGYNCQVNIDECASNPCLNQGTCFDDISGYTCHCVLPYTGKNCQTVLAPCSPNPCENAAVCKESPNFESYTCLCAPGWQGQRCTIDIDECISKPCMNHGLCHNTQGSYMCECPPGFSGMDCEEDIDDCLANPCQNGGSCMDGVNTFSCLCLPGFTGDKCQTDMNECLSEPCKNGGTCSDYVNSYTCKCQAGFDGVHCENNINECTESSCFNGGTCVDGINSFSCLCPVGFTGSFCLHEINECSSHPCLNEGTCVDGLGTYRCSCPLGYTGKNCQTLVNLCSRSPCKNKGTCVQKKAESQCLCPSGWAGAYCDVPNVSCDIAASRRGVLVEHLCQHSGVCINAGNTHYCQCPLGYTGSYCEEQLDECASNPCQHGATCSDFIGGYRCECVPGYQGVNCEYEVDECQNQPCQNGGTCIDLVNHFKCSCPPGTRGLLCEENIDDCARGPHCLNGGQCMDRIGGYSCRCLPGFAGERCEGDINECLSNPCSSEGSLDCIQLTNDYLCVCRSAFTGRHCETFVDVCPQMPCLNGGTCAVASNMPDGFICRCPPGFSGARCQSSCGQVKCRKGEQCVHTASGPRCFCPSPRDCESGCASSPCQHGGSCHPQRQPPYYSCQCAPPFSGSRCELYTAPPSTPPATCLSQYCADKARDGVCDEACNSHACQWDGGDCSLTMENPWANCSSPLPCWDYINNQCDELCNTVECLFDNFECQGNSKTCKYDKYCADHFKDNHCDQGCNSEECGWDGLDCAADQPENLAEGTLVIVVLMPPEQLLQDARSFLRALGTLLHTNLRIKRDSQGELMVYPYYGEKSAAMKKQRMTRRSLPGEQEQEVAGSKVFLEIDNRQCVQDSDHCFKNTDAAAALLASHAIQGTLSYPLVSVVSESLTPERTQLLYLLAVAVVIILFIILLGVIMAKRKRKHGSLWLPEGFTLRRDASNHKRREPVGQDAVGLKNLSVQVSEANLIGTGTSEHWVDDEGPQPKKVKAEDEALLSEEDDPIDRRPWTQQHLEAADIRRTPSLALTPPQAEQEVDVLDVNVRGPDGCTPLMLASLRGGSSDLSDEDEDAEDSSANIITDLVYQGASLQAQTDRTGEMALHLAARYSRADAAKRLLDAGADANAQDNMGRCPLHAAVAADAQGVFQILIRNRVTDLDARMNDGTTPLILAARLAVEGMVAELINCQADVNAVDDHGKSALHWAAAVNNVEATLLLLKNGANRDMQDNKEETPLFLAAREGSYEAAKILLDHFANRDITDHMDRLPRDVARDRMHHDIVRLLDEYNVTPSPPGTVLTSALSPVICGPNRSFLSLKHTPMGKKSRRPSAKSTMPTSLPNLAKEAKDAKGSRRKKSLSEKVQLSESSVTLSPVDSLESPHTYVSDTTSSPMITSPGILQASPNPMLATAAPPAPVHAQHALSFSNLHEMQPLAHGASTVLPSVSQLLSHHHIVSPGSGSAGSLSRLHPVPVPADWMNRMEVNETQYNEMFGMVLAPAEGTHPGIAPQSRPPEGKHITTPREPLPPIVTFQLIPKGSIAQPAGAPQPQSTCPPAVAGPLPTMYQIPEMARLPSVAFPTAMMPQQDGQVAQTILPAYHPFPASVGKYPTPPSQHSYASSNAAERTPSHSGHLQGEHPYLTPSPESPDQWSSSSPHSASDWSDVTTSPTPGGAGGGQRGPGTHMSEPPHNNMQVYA

Turning to `CCCCCCc1nc(-c2ccc(-c3ccc(Cl)c(Cl)c3)o2)cc2c1[Si](C(C)C)(C(C)C)OC2`, the composite z-score in assay [1] was 0.0736; in [2], -0.207; in assay [3] it was -0.162; in [4], -0.632; in assay [5], -1.01; in assay [6] it was -0.14. Also, the composite z-score in assay [7] was 0.262; in assay [9] it was -0.634; in [10], -0.134. Moreover, the z-score in assay [8] is 1.25 (inactive).
`COCCOC(=O)N1C(=O)[C@@]2(c3cc(C#CCC(C(=O)OC)C(=O)OC)ccc31)[C@H](C(=O)Nc1nc3ccccc3s1)[C@H]1C(=O)O[C@H](c3ccccc3)[C@H](c3ccccc3)N1[C@@H]2c1ccc(O)cc1`: the composite z-score was -0.566 in assay [1]; 0.304 in assay [2]; 0.412 in assay [3]; 0.742 in assay [4]; 1.45 in assay [5]; 0.158 in assay [6]. The values for the composite z-score in [7], in assay [9] and in assay [10] were 1.3, 0.805 and 0.314, respectively. Besides, in assay [8], the z-score was 0.203 (inactive).
With `O=C(NCc1ccc(F)cc1)[C@H]1C[C@H]2C(=O)N3CCC[C@H]3C(=O)N2[C@H]1c1ccc(O)cc1`, the composite z-score in assay [1] is 0.883; in assay [2], -0.554; in assay [3], -0.195; in [4], -0.216; in [5] it was -0.428; in assay [6], 0.192. For the same molecule, the composite z-score in [7] was 0.49; in assay [9], -0.819; in [10] it was -0.0772. The z-score in [8] is -0.29 (inactive).
As for `COCCCNC(=O)[C@@H]1c2ccccc2C(=O)N(Cc2ccc(OC(F)(F)F)cc2)[C@H]1c1ccc(CO)cc1`, the composite z-score in assay [1] was -0.388; in assay [2], 0.0383; in assay [3], 0.015; in assay [4], 0.235; in [5], 0.329; in [6] it was 0.244. In addition, the composite z-score stood at 0.617 in assay [7], 0.541 in [9] and 1.03 in [10]. Moreover, in assay [8], the z-score is -0.228 (inactive).
On to `O=C1NC(=O)C2C1C=CC(C(O)c1ccc([N+](=O)[O-])cc1)N2Nc1ccccn1` (stereo not given), for which the composite z-score in [1] was 0.0895; in assay [2], -0.0755; in [3] it was -0.0442; in assay [4] it was 0.0525; in assay [5], 0.864; in assay [6] it was 0.441. For the same molecule, the values for the composite z-score in assay [7], in [9] and in assay [10] were 0.554, -0.16 and -0.0074, respectively. Further, the z-score in [8] is 0.484 (inactive).
For `COC(=O)[C@@]1(Cc2ccc(F)cc2)[C@H]2c3cc(C(=O)N4CCCC4)n(CCc4ccccn4)c3C[C@H]2CN1C(=O)c1ccccc1`, the composite z-score is 0.319 in assay [1]; -0.439 in assay [2]; 0.165 in [3]; 0.124 in assay [4]; 1.43 in assay [5]; 1.8 in assay [6]. Also, the values for the composite z-score in assay [7], in assay [9] and in assay [10] were 1.4, 0.858 and -0.201, respectively. For the same molecule, the z-score in assay [8] was 1.23 (inactive).
With `C=C1C(=O)C=C2CN(C(=O)c3ccccc3)[C@@](Cc3ccc(OC)cc3)(C(=O)OC)[C@@H]12`, the composite z-score amounted to 0.53 in [1]; 0.442 in assay [2]; 0.369 in assay [3]; 1.01 in assay [4]; 1.72 in assay [5]; 2.09 in assay [6]. The composite z-score in [7] was 1.29; in [9], 0.924; in [10] it was 0.212. In addition, the z-score in [8] was 2.08 (inactive).
Take `O=C(NCc1ccccc1)[C@@H]1c2ccccc2C(=O)N(Cc2ccc(OC(F)(F)F)cc2)[C@H]1c1ccc(CO)cc1`: the composite z-score is 0.85 in assay [1]; 0.0787 in [2]; -0.0784 in [3]; -0.225 in assay [4]; -0.674 in [5]; 1.19 in [6]. Also, the composite z-score in assay [7] was determined as 0.921; in assay [9], 0.0209; in [10] it was 0.321. In assay [8], the z-score is -1.37 (inactive).
Consider `[N-]=[N+]=Nc1ccccc1[C@H]1OC(c2ccc(OCCCO)cc2)=N[C@@]1(Cc1ccccc1)C(=O)NCC(O)CO` (stereo not given in full), for which the composite z-score in assay [1] came to 0.277; in assay [2] it was 0.0899; in [3] it was 0.0528; in assay [4], 0.231; in [5], 1.36; in assay [6], 1.19. Further, the values for the composite z-score in assay [7], in assay [9] and in assay [10] were 1.12, 1.03 and -0.0541, respectively. Also, the z-score in [8] was 2.22 (inactive).
Turning to `COCCOC(=O)N1C(=O)[C@@]2(c3cc(C#CC4(O)CCCCCC4)ccc31)[C@H](c1ccc(O)cc1)N1[C@H](c3ccccc3)[C@H](c3ccccc3)OC(=O)[C@H]1[C@@H]2C(=O)N1CCCCCCC1`, the composite z-score was 2.85 in [1]; 0.567 in assay [2]; 0.0059 in assay [3]; 0.83 in assay [4]; 0.547 in [5]; 0.903 in assay [6]. The composite z-score in assay [7] worked out at 1.15; in assay [9], 2.06; in [10], 1.39. In assay [8], the z-score is -0.0559 (inactive).
As to `O=C1[C@H]2C=C(I)[C@H](C[C@@H]2c2ccccc2)[C@@]12CO2`, the composite z-score is -0.372 in [1]; -0.0809 in assay [2]; -0.104 in assay [3]; -0.142 in assay [4]; 0.0878 in assay [5]; -0.165 in assay [6]. Besides, the figures for the composite z-score in [7], in assay [9] and in [10] were -0.507, 0.281 and -0.214, respectively. Also, the z-score in [8] is 1.55 (inactive).
Consider `CCCNC(=O)[C@@]1(c2ccc([N+](=O)[O-])cc2)CC(=O)N(C(C)C)[C@@H]1c1ccc(CO)cc1`, for which the composite z-score in assay [1] was 0.829; in assay [2], -0.22; in assay [3] it was -0.111; in assay [4], -0.904; in assay [5], -1.73; in [6], 0.0532. For the same molecule, the values for the composite z-score in assay [7], in [9] and in assay [10] were 0.843, -1.14 and -0.0618, respectively. In addition, the z-score in assay [8] was -0.558 (inactive).
For the molecule `CC(C)N1C(=O)C[C@@](C(=O)NCCN2CCOCC2)(c2ccc([N+](=O)[O-])cc2)[C@H]1c1ccc(CO)cc1`, the composite z-score in [1] was 0.489; in [2], -0.32; in assay [3] it was -0.21; in [4] it was -0.692; in assay [5] it was -0.575; in assay [6], 0.543. For the same molecule, the composite z-score is 0.851 in [7], -1.1 in [9] and -0.0708 in assay [10]. Besides, the z-score in assay [8] was 1.08 (inactive).
For `CN1C(=O)[C@@H]2[C@@H](CC(COc3ccccc3)=C3[C@@H](CCc4ccccc4)OB(O)C[C@@H]32)C1=O`, the composite z-score in assay [1] was -0.124; in assay [2], 0.275; in assay [3] it was -0.0415; in [4] it was 0.121; in [5] it was 0.371; in [6], 0.445. Further, the composite z-score in assay [7] is 0.56; in [9], 0.0157; in assay [10], -0.0994. The z-score in assay [8] is -0.799 (inactive).
